Shown is part of a subset that was picked to be rich in hits.
Pf Dd2 growth – inhibitors of Plasmodium falciparum Dd2 growth; Potency, µM (doses to about 28.9 µM), without a hit: at the highest dose activity, negative = inhibition, usual class: inhibitors; P. falciparum Dd2 growth, SYBR Green, 72 h; 120,000 compounds, 4.3% hits; active = well fitted inhibition curve with a large enough effect;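 also: plate controls were DMSO vehicle for no effect and reference drug for full effect; nearly all actives have a fitted effect of over 65% in size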
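Infected erythrocytes (Dd2, 0.3% parasitemia, 2.5% hematocrit final) are added to compound in RPMI-1640/Albumax II medium, grown 72 h at 37C in low oxygen, then lysed with saponin/Triton-X containing SYBR Green and read by fluorescence.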
The depositor's hits bear a star; i = inactive; [ ] = remark or other dose. Potency is read from the fitted curve at half-maximal effect.

SMILES | Pf Dd2 growth
O=C(N[C@@H]1CN(Cc2cccc(F)c2)C[C@H]1CO)c1ccccc1 | i
O=C(O)C(c1cccc(O)c1)N1CCN(C2CCCCC2)C(=O)C1 (stereo not given) | -8.8%
COc1ccc(CCNC(=O)c2cccc(Nc3nc4ccccc4nc3-n3nc(C)cc3C)c2)cc1OC | -14.1%
CCOc1ccccc1C(=O)N1CCCC2(C1)NC(=O)N(Cc1ccc(Cl)cc1)C2=O (stereo not given) | i
Cc1ncoc1C(=O)N1CCC(c2noc(-c3cccnc3)n2)C1 (stereo not given) | 48.8%[5.79 µM]
Cc1noc(C)c1S(=O)(=O)N1CCCN(Cc2ccncc2)C(c2ccccc2)CC(=O)NCC1 (stereo not given) | 1.12µM*
CCN(CC)C(=O)[C@@H]1CCC[C@@H](N(C)C)CN(C)C(=O)C1 | 17.9%[44.1 µM]
OCCC1CN(Cc2cc(F)cc(F)c2)CCN1Cc1cccs1 (stereo not given) | -16.0%
CCc1ccc(-c2nc(CSCC(=O)NCc3ccccc3OC)c(C)o2)cc1 | -7.5%
O=C(c1ccc(F)cc1)N1CCC2(CC1)CC(c1cccnc1)=NO2 | -15.7%[44.1 µM]
COC(=O)[C@@H]1Cc2c([nH]c3ccccc23)[C@@H]2C[C@@H](NCCNC(C)=O)C[C@@H](c3ccc(F)c(F)c3)N12 | -0.3%
CN1c2cc(C(=O)Nc3cccc(OC(F)(F)F)c3)ccc2C(=O)N2CCCCC21 (stereo not given) | -20.0%
O=c1c2c(CO)c(-c3ccc(F)cc3)nn2ccn1Cc1ccc(Br)cc1 | 8.91µM*
CC[C@@H]1[C@H](NC(=O)C2(c3ccc(S(C)(=O)=O)cc3)CCC2)[C@@H]2CCO[C@H]12 | -7.4%
O=C1NC(=NC2CCCCC2)C2(CCN([S+](=O)([O-])c3ccccc3)C2)N1c1cc(F)cc(F)c1 (stereo not given) | -27.8%
CCc1nnc2ccc(NCC3CCCO3)nn12 (stereo not given) | -8.9%
Cn1cccc1C(=O)N1CCCC(c2nc(CCOCC3CCOCC3)no2)C1 (stereo not given) | -23.6%
C#CCN1C(=O)C(O)(CC(=O)c2ccc(OC)c(OC)c2)c2cc(Br)ccc21 (stereo not given) | -14.9%
COC(=O)[C@H](Cc1ccc(OC)cc1)NC(=O)[C@@H]1CN(C(=O)NC(C)C)CCN1C(=O)c1cccs1 | -20.7%
Cc1cc(C(=O)N2CCC(Cc3nc(-c4ccccc4)n[nH]3)CC2)nn1C | i
COC(=O)C1CCN([C@H]2[C@@H]3OC[C@@H](O3)[C@@H](NC(=O)Nc3cccc(OC)c3)[C@@H]2O)CC1 | 5.8%
Cc1ccccc1C(=O)NC1CCCN(c2cc(-c3ccccc3)[nH]n2)C1 (stereo not given) | i
CCOc1ccc(CCNc2ncnc3onc(-c4ccc(Cl)cc4)c23)cc1OCC | i
CCc1ccc(C(=O)N2C[C@@H](CO)[C@H](N(C)C)C2)cc1 | 19.0%
COc1ccc(OC)c(S(=O)(=O)N2CCC(n3cnnc3C)CC2)c1 | -22.6%
SMILES | Pf Dd2 growth
CCNC(=O)CN1C(=O)NC(CCc2ccccc2)(C2CCNCC2)C1=O (stereo not given) | -13.3%
CCOC(=O)N1CCc2c(sc(NCc3cccc(F)c3)c2C(=O)Nc2ccc(OCC)cc2)C1 | 12.6µM*
CN1CCC(N[C@H]2C[C@@H](Cc3cc(-c4ccccc4)on3)C2(C)C)CC1 | 3.98µM*
CCc1cccc2c(C(CC(=O)N3CCCCC3)c3cccc(C)c3)c[nH]c12 (stereo not given) | i
CCOc1ccc2c(c1)NC(c1ccc(OCC)c(OCC)c1)=NC(c1ccc(F)cc1)=N2 | 12.6µM*
COc1ccc(-c2cc(C(=O)NCc3ccc(C)cc3)c3cc(C(C)C)ccc3n2)cc1 | 26.8%
COc1ccc(-c2noc(-c3ccc(N4C[C@H]5CC[C@H]4C5)nc3)n2)cc1 | -17.4%
CC(C)NC(=O)N[C@H]1CCN2C(=O)c3ccccc3NC(=O)[C@@H]2C1 | -2.9%[44.1 µM]
COc1ccc(OC)c(CN2CCC3(CC2)OC(=O)N(Cc2ccccc2C#N)C3(C)c2ccccc2)c1 (stereo not given) | -25.3%
O=C(CC1C(=O)NCCN1CC(c1ccccc1)c1ccccc1)NCc1ccoc1 (stereo not given) | i
COCCN1C(=O)c2ccccc2C(C(=O)Nc2nc3ccccc3s2)C12CCCC2 (stereo not given) | 6.31µM*
CC(=O)Nc1cccc(-c2ncc3c(n2)OCCN(Cc2ccc(F)cc2F)C3=O)c1 | 12.6µM*
COC[C@@H]1CN(C(=O)c2cc[nH]c(=O)c2)C[C@H]1c1ccncc1 | i
COc1ccc2c(c1)-c1nc(NC(=O)c3ccc(C)cc3)sc1CC2 | 11.2µM*
Cc1c(C(=O)Nc2ccc(F)cc2)sc2nc[nH]c(=O)c12 | 14.8%
Cc1ccc(-c2nnc(C3CN(C(=O)c4ccn[nH]4)CC34CCOCC4)o2)cc1 (stereo not given) | i
c1ccc(Cc2nnc([C@H]3CCN(CC4CCCCC4)C3)o2)cc1 | i
CC1CCN(c2nc3c(S(=O)(=O)c4ccc(Cl)cc4)nnn3c3ccsc23)CC1 | 22.4%
O=C(/C=C/c1ccccc1)Nc1nc2n(n1)C(c1ccc(F)cc1)C=C(c1ccccc1)N2 (stereo not given) | 10µM*
COc1ccc(C(=O)NC2CCCN(c3cc(-c4ccccc4)[nH]n3)C2)cc1OC (stereo not given) | -18.8%
CCOc1ccc(NC(=O)c2cnn3c2NC(c2ccccc2)=CC3c2cccc(OC)c2OC)cc1 (stereo not given) | 2.51µM*
